Screening data (PubChem BioAssay)
JMJD2A Tudor = qHTS Assay for Inhibitors of JMJD2A-Tudor Domain; Lysine-specific demethylase 4A (Homo sapiens), O75164; AlphaScreen JMJD2A-Tudor / H3K4me3 peptide binding; Potency, µM (highest dose often 114 µM), inactives show top-dose activity change, negative = inhibition, actives largely listed as inhibitors; 390,000 compounds, 4.4% hits; AID 504339, 2011; note: % is set by controls: 0 for no effect and ±100 for the full control effect; nearly all actives have a fitted effect of over 50% in size
PLK1 PBD block = qHTS for Inhibitors of PLK1-PDB (polo-like kinase 1 - polo-box domain): Primary Screen | Serine/threonine-protein kinase PLK1 (Homo sapiens), P53350 | Plk1 PBD binding of FITC phosphopeptide, fluorescence polarization | Potency, µM, for inactives: max response, negative = inhibition, most hits filed as inhibitors | 360,000 compounds, 2.8% hits; note: series mostly up to about 57 µM; % is set by controls: 0 for no effect and ±100 for the full control effect; nearly all actives have a fitted effect of over 65% in size
G9a block = qHTS Assay for Inhibitors of Histone Lysine Methyltransferase G9a; Potency, µM (doses to about 102 µM), for inactives: top-dose activity, negative = inhibition, actives largely listed as inhibitors; AID 504332, 2011; 350,000 compounds, 8.8% hits; G9a H3K9 monomethylation, AlphaScreen, 2 h; Histone-lysine N-methyltransferase EHMT2 (Homo sapiens), Q96KQ7; note: % is set by controls: 0 for no effect and ±100 for the full control effect; nearly all actives have a fitted effect of over 75% in size
Target sequence (Q96KQ7 913-1193 limits assumed): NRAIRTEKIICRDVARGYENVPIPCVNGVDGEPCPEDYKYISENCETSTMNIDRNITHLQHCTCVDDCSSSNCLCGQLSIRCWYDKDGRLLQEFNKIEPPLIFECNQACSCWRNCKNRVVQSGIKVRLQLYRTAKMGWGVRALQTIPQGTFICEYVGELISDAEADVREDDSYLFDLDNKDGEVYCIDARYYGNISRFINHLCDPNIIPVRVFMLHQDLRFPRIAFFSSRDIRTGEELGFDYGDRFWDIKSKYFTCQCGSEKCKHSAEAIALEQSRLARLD
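Chemiluminescent proximity detection of H3K9 monomethylation, read after 10 min bead incubation in the dark. Reaction: 20 nM G9a, 500 nM biotin-H3K9 peptide, 20 uM SAM cofactor, 2 h, room temperature, following 15 min enzyme-compound preincubation.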
BAZ2B block = qHTS Assay for Inhibitors of BAZ2B; Potency, µM (highest dose often 114 µM), inactives show at the highest dose activity change, negative = inhibition, usual class: inhibitors; AID 504333, 2011; AlphaScreen BAZ2B-H3K14Ac peptide displacement; 360,000 compounds, 4.4% hits; Bromodomain adjacent to zinc finger domain protein 2B (Homo sapiens), Q9UIF8; note: % is set by controls: 0 for no effect and ±100 for the full control effect; nearly all actives have a fitted effect of over 60% in size
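AlphaScreen displacement of biotin-H3(5-23)K14Ac peptide (50 nM final) from BAZ2B (50 nM final) in PBS pH 7.4, 0.01% Tween-20; complex preformed 30 min RT, then compounds (top 110 uM) 30 min RT, beads 20 min dark.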
HP1b chromo inh = HTS for Inhibitors of HP1-beta Chromodomain Interactions with Methylated Histone Tails; Chromobox protein homolog 1 (Homo sapiens), P83916; AlphaScreen HP1-beta / biotin-H3K9me3 peptide binding; Potency, µM (series often up to 114 µM), inactives show at the top dose activity change, negative = inhibition, actives largely listed as inhibitors; 390,000 compounds, 0.56% hits; note: nearly all actives have a fitted effect of over 70% in size
Target sequence (P83916 whole entry, looked up): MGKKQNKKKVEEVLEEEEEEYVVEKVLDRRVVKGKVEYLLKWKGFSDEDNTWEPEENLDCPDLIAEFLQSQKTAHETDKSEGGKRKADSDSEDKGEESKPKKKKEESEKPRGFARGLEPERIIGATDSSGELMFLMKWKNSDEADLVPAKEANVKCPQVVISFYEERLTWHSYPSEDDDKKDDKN
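HP1-beta protein (50 nM final) preincubated 30 min at room temperature with biotinylated H3(1-18)K9me3 peptide (50 nM) in PBS pH 7.4, 0.01% Tween-20, then compound added for 30 min. AlphaScreen streptavidin donor/nickel chelate acceptor beads (10 ug/mL final), 30 min dark, luminescence read.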
12-LOX inh = Primary qHTS assay for inhibitors of human arachidonate 12S-lipoxygenase (ALOX12): Round 2 | Polyunsaturated fatty acid lipoxygenase ALOX12 (Homo sapiens), P18054 | 580,000 compounds, 1.1% hits | Potency, µM (titrated, usually from 108 µM), for inactives: at the top dose activity change, negative = inhibition, most hits filed as inhibitors | purified 12hLO, xylenol orange hydroperoxide absorbance; note: % is set by controls: 0 for no effect and ±100 for the full control effect
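Purified human 12hLO (150 nM final) in 25 mM Hepes, 0.01% Triton X-100, pH 7.0 was preincubated 15 min at room temperature with compound. Then 40 uM arachidonic acid was added, 30 min. Hydroperoxide was read by Fe-XO absorbance ratio 573/405 nm.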
The depositor's hits bear a star; ? = inconclusive; . = not tested or not shown; [ ] = another dose, or the depositor's remark. Only some compounds are listed: those with a hit (about 9% of all), similar ones and a draw of the others. Calls come from the whole dose curve; as a rule, active = well fitted curve in the direction sought with a large enough effect; inconclusive = small, poorly fitted or top-dose-only effect, or another doubt; inactive = no such curve, though single readings can be large; an effect the other way counts as inactive or inconclusive. Potency is the fitted concentration of half-maximal effect.

SMILES	JMJD2A Tudor	PLK1 PBD block	G9a block	BAZ2B block	HP1b chromo inh	12-LOX inh
COCCn1nnnc1C1(N(Cc2cc3cc(C)ccc3[nH]c2=O)CC2CCCO2)CCN(C)CC1 (stereo not given)	4%	-4%	?	-7%	48%	34%
CC(C)C(=O)Nc1ccc(NC(=O)c2ccc([N+](=O)[O-])cc2Cl)cc1	-5%	0%	0%[59 µM]	5%	31%	-24%
CNc1nc(NCc2ccccc2)c2ccccc2n1	-12%	-1%	-10%	0%	41%	0%
Cc1ccc(SCC(=O)Nc2cccc(S(=O)(=O)N3CCOCC3)c2)cc1C	2%	-6%	-7%[12.7 µM]	13%	7%	-5%
CCc1ccc(NC(=O)Cn2nc3c(cc2=O)CN(C(C)=O)CC3)cc1	.	.	.	.	.	17%
CN(C)c1ccc(NC(=O)c2cccc(N3C(=O)C4C5C=CC(C5)C4C3=O)c2)cc1 (stereo not given)	-25%	-7%	10µM*	-34%	-20%	?
O=C(Nc1ccc(-n2cccn2)cc1)C1CCCCN1Cc1cccc2cccnc12 (stereo not given)	-29%	-14%	20%[59 µM]	?	12%	23%
Cc1ccccc1COC(=O)c1cc([N+](=O)[O-])ccc1N1CCOCC1	?	-21%	?	-30%	2%	0%
COc1c(Cl)cc(Cl)cc1CNCCNCC(C)O (stereo not given)	?	-8%	35µM*	-30%[57.1 µM]	38%	7%
CN(C)c1ccc(-n2cc3c(=O)n(C)c(=O)n(C)c3c2)cc1	?	-4%	45µM*	35µM*	?	0%
CC(=O)c1ccc(N=C2C(=O)Nc3ccccc32)cc1	-14%	?	?	2%	40%	3%
COc1ccc(S(=O)(=O)NCC(=O)Nc2ccc3c(c2)OCCO3)cc1OC	-11%	-23%	50µM*	17%	37%	11%
O=C(NC(=S)NC1CCCCC1)c1ccccc1	-31%	-5%	?	?	-2%	35µM*
CCN(CC)CCNC(=S)Nc1ccc2nc(N3CCN(CC)CC3)cc(C)c2c1	-20%	?	45µM*	-11%	-7%	-16%
COc1ccc(OC(=O)CCCOc2ccc(Cl)cc2Cl)cc1	.	.	.	.	.	-10%
CCCn1c(=O)sc2cc(NC(=O)c3ccc(OC)c(Br)c3)ccc21	-15%	.	4%[59 µM]	-3%	15%	-13%
NC(=O)c1ccsc1NC(=O)COc1ccccc1	50µM*	15µM*	-34%[59 µM]	-3%	?	25%
CCCCc1cc(=O)oc2c(CN3CCCC3)c(O)ccc12	-1%	0%	?	-6%	43%	-25%
CC(OC(=O)c1cc(-c2ccco2)nc2ccccc12)C(=O)NC(=O)NC1CCCCC1 (stereo not given)	.	.	.	.	.	7.9µM*
Cc1oc(/N=C/c2c(O)ccc3ccccc23)c(C#N)c1C	.	.	1.6µM*	.	.	.
CSCC[C@@H](C(=O)Nc1cccc(F)c1)N1Cc2ccccc2C1=O	-24%	.	18µM*	-34%	26%	-2%
O=C(Nc1ccc(OC(F)(F)F)cc1)N1CCN(c2ccnc3cc(Cl)ccc23)CC1	-14%	-14%	-5%	-13%	51%	-30%
CN(C)CCCOc1cccc(Cl)c1	18µM*	-11%	14µM*	79µM*	?	?
O=C(N/N=C/C=C/c1ccc([N+](=O)[O-])cc1)c1cccs1	-30%	0%	40µM*	50µM*	25%	0%
COC(=O)C1=C(C)NC(=S)NC1c1ccc(-c2ccccc2C(=O)OC)o1 (stereo not given)	-29%	-24%	8.9µM*	-39%	5%	?
SMILES	JMJD2A Tudor	PLK1 PBD block	G9a block	BAZ2B block	HP1b chromo inh	12-LOX inh
CC(C)CN(Cc1cnn(C)c1)C(=O)C1CCC(=O)N(CC2CCCCC2)C1 (stereo not given)	.	.	.	.	.	42%
Cc1cc(=O)n(C)c(=O)n1CCCCCOc1cccc([N+](=O)[O-])c1	-23%	1%	-27%[59 µM]	10%	2%	-3%
O=c1cc(CN2CCOCC2)c2ccccc2o1	.	2%	.	.	.	0%
Cc1c(Cl)cccc1-n1nc(C)c2c(C(=O)NCc3ccccc3)cc(C3CC3)nc21	-10%	.	?	8%[57.1 µM]	23%	-18%
Cc1ccc(-c2cc3c(n2-c2ccc(F)cc2)CC(C)(C)CC3=O)cc1	-24%	.	-31%[59 µM]	-25%	-8%	1%
COc1cc(/C=N/n2c(-c3ccccc3)n[nH]c2=S)cc(OC)c1OC	5µM*	-20%	.	-5%	?	28µM*
COc1ccc(OC)c(C2C3=C(N=C4SCC(=O)N42)c2ccccc2CC3)c1 (stereo not given)	?	?	?	50µM*	11%	461%
CCn1c(C)[n+](CC)c2ccc(S(=O)(=O)N(C)C)cc21	0%	-18%	45µM*	?	24%	?
CC1=NN(c2ccc(C)c(C)c2)C(=O)C1C(c1cccc(O)c1)C1C(=O)N(c2ccc(C)c(C)c2)N=C1C (stereo not given)	?	8.4µM*	?	?	-17%	?
O=C(Nc1cccc(S(=O)(=O)N2CCCCC2)c1)c1ccc2ncsc2c1	28µM*	-2%	?	56µM*	7%	?
Cc1ccc(S(=O)(=O)N2CCC(C(=O)OCC(=O)NCc3ccco3)CC2)cc1C	-15%	-17%	-18%[59 µM]	-12%	-9%	-22%
O=C(CSc1ccc(Br)cc1)NC1CCS(=O)(=O)C1 (stereo not given)	1%	17µM*	5%	11%	20%	-32%
CCOc1cccc(/C=N/N=C/c2cccc(OCC)c2O)c1O	-3%	-3%	21%	-2%	17%	-4%
Oc1c(CN2CCOCC2)cc(CN2CCOCC2)cc1CN1CCOCC1	-12%	1%	.	.	21%	16%
O=C(COC(=O)c1cc([N+](=O)[O-])ccc1NCCO)Nc1cccc(S(=O)(=O)N2CCCC2)c1	?	-15%	45µM*	-7%	-19%	-7%
O=C(NNC(=S)NCc1ccccc1)c1ccc2c(c1)OCO2	-20%	-5%	5%[59 µM]	-2%	44%	8%
C=CCn1c(NC(=O)c2ccc(Br)o2)c(C(=O)OCC)sc1=S	89µM*	6.7µM*	3.2µM*	-30%	-39%	?
COC(=O)c1sc(N2C(=O)C(O)=C(C(=O)c3ccc(C)o3)C2c2ccco2)nc1C (stereo not given)	-26%	30µM*	.	-5%	7%	?
CN(C)c1cccc(C(=O)Nc2nc3ccccc3[nH]2)c1	45µM*	-16%	50µM*	35µM*	?	?
CC(C)c1nnc(NC(=O)c2cc(-c3ccccc3)nc3ccccc23)s1	.	.	.	.	.	13%
CC#CCN1C(=O)N[C@@H](c2ccccc2)C(C(=O)OC)=C1C	?	21µM*	.	.	13%	-29%
S=C(NCCN(C1CCCCC1)C1CCCC1)Nc1cccc(Cl)c1	-31%	-21%	?	-27%	-18%	?
